In the library only some 2% were active in any assay of this set; here they are far more common.
sPLA2-III inh – Inhibits HGIII-sPLA2 liposome hydrolysis, primary screen; inhibition, % at 12.2 µM; AID 743126; QFRET BODIPY PC-A2 liposome hydrolysis, fluorescence; 370,000 tested, 0.56% active; Q9NZ20;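 active = inhibition above mean plus 3 SD of compounds lying within the high and low control bounds, cut at about 19% in these data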;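 also: 0% = median of test compound wells and 100% = no enzyme DMSO wells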
CTSL1 counter – cathepsin L1 inhibition, PFM18AAP counter-screen. recombinant F. hepatica cathepsin L1, Z-Leu-Arg-MCA fluorescence. 300,000 tested, 0.49% active. inhibition, % at 5.96 µM;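 active = inhibition above the mean of all tested compounds plus 3 SD, set per screening campaign, cut at about 17% in these data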;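 also: 0% = plate median of test compound wells and 100% = 1 µM Z-Phe-Ala-diazomethylketone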
A3G deaminase – APOBEC3G (human) deaminase inhibition; Q9HC16; recombinant A3G, ssDNA deamination FAM/TAMRA fluorescence; inhibition, % at 20 µM; 330,000 tested, 0.28% active; AID 493012;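 active = inhibition of at least 40% at 20 µM, with no more than 30% in the related APOBEC3A deaminase screen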;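 also: plate controls were DMSO wells with A3G for no effect and wells lacking A3G enzyme for full effect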
NALP1 inh – inhibitors of NALP1 inflammasome in yeast. S. cerevisiae NALP1/ASC/caspase-1 growth, X-gal OD620, 72 h. inhibition, % at 10 µM. 280,000 tested, 0.61% active; in the data active = inhibition mostly above about 24%, no sharp cut-off; inactive = mostly below about 32%
APOBEC3A inh – blocks human APOBEC3A ssDNA deamination. P31941. inhibition, % at 20 µM. recombinant A3A, FAM/TAMRA ssDNA deamination fluorescence. 330,000 tested, 0.41% active;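 active = at least 40% inhibition at 20 µM here, with at most 30% in a related deaminase screen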;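 also: plate controls were A3A with DMSO for no effect and wells lacking A3A enzyme for full effect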
Target sequence (P31941 whole entry, looked up): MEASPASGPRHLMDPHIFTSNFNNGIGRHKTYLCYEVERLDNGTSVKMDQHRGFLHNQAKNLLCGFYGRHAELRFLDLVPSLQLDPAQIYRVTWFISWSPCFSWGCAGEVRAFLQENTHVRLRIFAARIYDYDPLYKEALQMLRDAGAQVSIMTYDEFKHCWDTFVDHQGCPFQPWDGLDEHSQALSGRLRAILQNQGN
A3A conf – APOBEC3A (human) deaminase inhibition, confirmed. shares compounds with APOBEC3A inh. recombinant A3A, ssDNA deaminase UDG fluorescence assay. inhibition, % at 20 µM. 1,400 tested, 63% active. AID 493151;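 active = inhibition reaching a set limit, 80% of the first screen's cutoff, at 20 µM in any replicate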;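 also: plate controls were DMSO wells with A3A for no effect and wells lacking A3A enzyme for full effect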
UDG ctr A3A – inhibits UDG, flagging false APOBEC3A inhibitors; shares compounds with APOBEC3A inh; UDG counterscreen, FAM/TAMRA uracil oligo fluorescence; inhibition, % at 20 µM; 1,000 tested, under 10 active; AID 504714; call rule not given here
An asterisk follows results filed as active.

For CC(=O)N1CCc2[nH]c3ccccc3c2C1 the results were sPLA2-III inh 0, CTSL1 counter 2, A3G deaminase -4, NALP1 inh 24 and APOBEC3A inh -1.
Cc1ccc(C)c(NC(=O)c2ncn[nH]2)c1 was read as sPLA2-III inh -4, CTSL1 counter 1, A3G deaminase 12, NALP1 inh 0, APOBEC3A inh 45*, A3A conf 41* and UDG ctr A3A -1.
For O=[N+]([O-])c1ccccc1C=Nn1c(-c2cc(-c3ccccc3)n[nH]2)n[nH]c1=S the results were sPLA2-III inh 9.
For CCN1CCN(c2ccc(NC(=O)c3ccc(Cl)c(S(=O)(=O)N4CCCC4)c3)cc2)CC1 the results were sPLA2-III inh 0, A3G deaminase 1, APOBEC3A inh 40* and A3A conf 15.
For CC(C(=O)NN)n1nnc(N2CCOCC2)n1 (stereo not given) the results were sPLA2-III inh 12, CTSL1 counter -1, A3G deaminase -2, NALP1 inh 9 and APOBEC3A inh 0.
Screening Cc1cccc(-n2c(-c3ccc(Br)o3)n[nH]c2=S)c1 returned sPLA2-III inh 18, CTSL1 counter -3, A3G deaminase 31 and APOBEC3A inh -3.
Screening O=C(C1CCC1)n1ccc2ccc(-c3ccc4ccn(Cc5ccccc5)c4c3)cc21 returned sPLA2-III inh 0.
Screening O=C(NC1CCCCCCC1)c1cc([N+](=O)[O-])ccc1Cl returned sPLA2-III inh -3, CTSL1 counter -5, A3G deaminase 1, NALP1 inh 5 and APOBEC3A inh -5.
C[n+]1cccc(/C=N/NC(=O)CC23CC4CC(CC(C4)C2)C3)c1 was read as sPLA2-III inh 4, CTSL1 counter 1, A3G deaminase 16, APOBEC3A inh 45*, A3A conf 67* and UDG ctr A3A 0.
`c1ccc(-c2c[nH]c3ccc(OCCN4CCOCC4)c(-c4ccccc4)c23)cc1` gave sPLA2-III inh -30.
For COCCCNC(=S)Nc1ccc(C)cc1 the results were sPLA2-III inh 3, CTSL1 counter -1, A3G deaminase -1 and APOBEC3A inh -4.
Screening Cn1nc([N+](=O)[O-])nc1S(C)(=O)=O returned sPLA2-III inh 4, A3G deaminase 10, NALP1 inh -21, APOBEC3A inh 88*, A3A conf 88* and UDG ctr A3A -4.
CC1C[N+](=C2C=C(N3CCOCC3)CC(C)(C)C2)CC(C)O1 (stereo not given) was read as sPLA2-III inh 0, CTSL1 counter 0, A3G deaminase 18, APOBEC3A inh 57*, A3A conf 65* and UDG ctr A3A 1.
`CC(C)(N[C@@H](Cc1ccccc1)C(=O)NCCc1c[nH]c2ccccc12)C(=O)NC1CCCCC1` gave sPLA2-III inh -83.
Cc1ccc(-n2c(COc3ccccc3)nnc2SCC(=O)Nc2ccccc2-c2ccccc2)cc1 was read as sPLA2-III inh -22.
COc1ccc(OC)c(NS(=O)(=O)c2cccs2)c1 was read as sPLA2-III inh 5, CTSL1 counter 1, A3G deaminase -5, NALP1 inh 14, APOBEC3A inh 62*, A3A conf -1 and UDG ctr A3A 3.
CCOC(=O)c1nn(-c2ccccc2)c(=O)c2c(N)scc12 was read as sPLA2-III inh -1, CTSL1 counter 2, A3G deaminase 34, NALP1 inh 12 and APOBEC3A inh 5.
COc1cc(C)c(NC(=O)C2CCN(S(=O)(=O)c3cccs3)CC2)cc1OC was read as sPLA2-III inh 3, A3G deaminase 18, APOBEC3A inh 57*, A3A conf 55* and UDG ctr A3A 0.
Screening CCn1c(C)[n+](Cc2ccccc2)c2ccc(C(=O)OC)cc21 returned sPLA2-III inh 1, CTSL1 counter -2, A3G deaminase 15, NALP1 inh 1, APOBEC3A inh 53*, A3A conf 71* and UDG ctr A3A 3.
